34 compounds from PubChem BioAssay (NCI) can be followed below.

Molecules are shown by their SMILES. About 83,000 compounds went through this panel and 20% of them were active in at least one assay; those are over-represented in the sample as a whole.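 Treatment: one concentration, 48 hours, 96-well format. Scoring: percent growth, with anything below 10 considered active.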 A number with no mark means an inactive call. Activity calls are given as the source filed them.

The subject of this assay is SF-295 CNS. Nature of the assay: NCI-60 one-dose screen, 48 h (100 = growth as untreated, 0 = no growth, -100 = all killed). As to conditions: 10 µM unless noted.
`N#C/C(=C\c1ccc(-c2ccc(Cl)c(Cl)c2)o1)c1nc(-c2ccco2)cs1`: the growth is 98.7%.
The value for `CC(C)C1=C[C@@]23CC[C@@H]4[C@](C)(CCC[C@@]4(C)C(=O)N4CCCNCC4)[C@H]2C[C@@H]1[C@H]1C(=O)CCC(=O)[C@H]13` was 93.7%; that for `COc1ccc(CCNc2nc(SC)nc(-c3cccc([N+](=O)[O-])c3)c2C#N)cc1OC` was 88.5%.
As to `Cc1cc(NS(=O)(=O)c2ccc(-c3cnc(C4CC4)o3)cc2)ccc1Cl`, the growth is 1.8% (active).
Regarding `COc1ccc(-c2cc(C(=O)N=Nc3c(O)[nH]c4ccc(Br)cc34)no2)cc1`, the growth was 103%.
The value for `CCCOc1cc2ccccc2cc1C(=O)Nc1nc(NC)c2c(ccc3nccc32)[nH]1` was -66.6% (active); that for `CCCCN(CCCC)CCCn1c(-c2ccccc2)ccc1-c1ccccc1` was 60%; that for `Cc1nc2ccccc2n1C(=O)C[C@@H]1NC(=S)NC1=O` was 98.4%.
Take `N#CCCN=Nc1c(O)[nH]c2ccc([N+](=O)[O-])cc12`: the growth was 105%.
With `Cc1cc(N2CCOCC2)nc(NCc2cc(Nc3ccnc4cc(Cl)ccc34)ccc2F)n1`, the growth is -84.4% (active).
The value for `Nc1n[nH]c2ccc([C@@H]3Nc4cc5c(cc4[C@H]4C6CCC(C6)[C@@H]34)C(=O)NC5)cc12` (some centres undefined) was 10.8%; that for `c1ccc(-c2c(-c3ccccc3)[n+](Cc3ccc4ccccc4c3)c(-c3ccc(-c4nc5ccccc5s4)cc3)n2Cc2ccc3ccccc3c2)cc1` was -99.6% (active); that for `C=CC(=O)Nc1cccc(-c2nc(SC)nc(NCc3ccccc3)c2C#N)c1` was 67.8%.
With `CCCOc1ccc2nc(NC(=O)OC)[nH]c2c1`, the growth is -5.89% (active).
Regarding `COc1cccc(/C=C2\Oc3cc(OCCN4CCCC4)ccc3C2=O)c1`, the growth is 105%.
Under `COc1ccc(/C=C2\Oc3cc(OCCCCN4CCCC4)ccc3C2=O)cc1` stands 83.5%.
The value for `COc1cccc(-c2nn(C(C)(C)C)cc2-c2ccnc(NCCCNS(=O)(=O)c3cccc4ccccc34)c2)c1` was 101%.
Under `COc1cccc(-c2nc3sccn3c2-c2ccnc(NCCCNS(=O)(=O)c3c(Cl)cccc3Cl)c2)c1` stands 50.9%.
As for `O=C1c2cc3c(cc2-c2c1c1cc(F)c(F)cc1c(=O)n2CCCn1ccnc1)OCO3`, the growth was -12.4% (active).
Under `O=C(/C=C/c1cccc(Cl)c1)c1ccc(O)c(CN2CCN(c3cc4c(cc3F)c(=O)c(C(=O)O)cn4C3CC3)CC2)c1` stands 43.5%; under `CCCn1c(=O)[nH]c(N)c([C@H]2c3ccccc3Oc3[nH]c(=O)n(CCC)c(=O)c32)c1=O`, 88.1%.
Under `N#CCCN=Nc1c(O)[nH]c2ccc(F)cc12` stands 101%.
Under `COc1ccc(-c2n[nH]nc2-c2csc3ccccc23)cc1OC` stands 25.9%; under `COc1cc(/C=C/c2cc(O)c3cc(C(C)=O)c(=O)oc3c2)cc2c1O[C@]1(C)CC[C@@H](O)C(C)(C)[C@H]1C2`, -63.3% (active); under `O=C(N=Nc1c(O)[nH]c2ccc(Br)cc12)c1cc(-c2ccccc2)on1`, 97.1%.
Turning to `CSc1nc(NCc2ccccc2)c(C#N)c(-c2cccc([N+](=O)[O-])c2)n1`, the growth is 98.9%.
Under `O=S(=O)(Nc1ccc(Cl)c(F)c1)c1ccc(-c2cnc(C3CC3)o2)cc1` stands 10.3%; under `CC1(C)CC[C@]2(C(=O)Nc3ccccn3)CC[C@]3(C)C(=CC[C@@H]4[C@@]5(C)C/C(=C/c6cccnc6)C(=O)C(C)(C)[C@@H]5CC[C@]43C)[C@H]2C1`, 38.1%; under `O=S(=O)(Nc1ccc(Br)c(Cl)c1)c1ccc(-c2cnc(C3CC3)o2)cc1`, 5.84% (active).
Under `C=C(C)[C@@H]1CC[C@]2(C(N)=O)CC[C@]3(C)[C@H](CC[C@@H]4[C@@]5(C)C/C(=C/c6ccco6)C(=O)C(C)(C)[C@@H]5CC[C@]43C)[C@@H]12` stands 90.2%; under `Cc1nc2c3c(-c4ccccc4)c(-c4ccccc4)oc3ncn2n1`, 92.7%.
The value for `COc1cccc(-c2nn(C(C)(C)C)cc2-c2ccnc(NCCCNS(=O)(=O)c3ccc(C)cc3)c2)c1` was 103%; that for `COc1ccc(-c2nc3ccc(-c4nc5ccc(N6CCN(c7ccc(F)cc7)CC6)cc5[nH]4)cc3[nH]2)cc1OC` was 76%; that for `O=C1NC(=S)NC(=O)C1CC(=O)n1c(-c2ccccc2)nc2ccccc21` was 96.3%.
